Results as given in PubChem BioAssay.
Activity calls are given as the source filed them.

Key:
[1] = target: Albumin (Bos taurus) (UniProt P02769); assay: compounds binding labelled BSA control protein – biochemical, small-molecule microarray, Alexa647 label, 635/667 nm fluorescence, artefact control for SMM control protein annotation, profiling panel (AID 1118); details: BSA-A647 binding, fluorescence 635 nm, higher = more signal;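 also: score merges 667 nm emission intensity and signal-to-noise per printed compound spot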
Albumin (Bos taurus), sequence (P02769 whole entry, looked up): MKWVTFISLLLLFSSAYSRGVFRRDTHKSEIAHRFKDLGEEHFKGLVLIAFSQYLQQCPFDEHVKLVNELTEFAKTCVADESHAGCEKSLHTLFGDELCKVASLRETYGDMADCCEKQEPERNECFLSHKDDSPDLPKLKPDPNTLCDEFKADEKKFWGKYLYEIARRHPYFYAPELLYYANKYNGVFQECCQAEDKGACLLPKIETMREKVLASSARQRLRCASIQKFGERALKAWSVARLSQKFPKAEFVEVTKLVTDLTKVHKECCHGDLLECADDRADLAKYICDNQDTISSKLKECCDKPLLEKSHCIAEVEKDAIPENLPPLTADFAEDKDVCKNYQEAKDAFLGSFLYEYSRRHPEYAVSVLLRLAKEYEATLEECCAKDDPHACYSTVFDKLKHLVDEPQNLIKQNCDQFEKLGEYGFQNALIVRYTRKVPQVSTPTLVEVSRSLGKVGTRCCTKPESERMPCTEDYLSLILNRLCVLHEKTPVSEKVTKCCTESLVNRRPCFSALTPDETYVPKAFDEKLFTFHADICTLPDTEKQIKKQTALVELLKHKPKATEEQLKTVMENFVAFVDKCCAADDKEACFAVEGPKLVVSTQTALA

[2] = probe aXIP binding to arrayed compounds – biochemical, NeuroSMM set, 635/667 nm fluorescence, primary screen (AID 1119); details: small-molecule microarray, higher = more signal, called active from +8 up or from −8 down;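 also: probe is the protein aXip251-270 applied at 1 µg/mL to compound-printed slides; binding of probe to printed compounds measured as 667 nm fluorescence plus signal to noise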
[3] = probe aNOTCH3 binding on compound microarray – biochemical, small-molecule microarray, 635/667 nm fluorescence, primary screen (AID 1120); details: higher = more signal;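 also: probe is a biotin-tagged antibody raised against NOTCH3 rather than NOTCH3 protein; score merges spot fluorescence near 667 nm with spot signal to noise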
[4] = probe aNOTCH2 binding on compound microarray – biochemical, small-molecule microarray, 635/667 nm fluorescence, primary screen (AID 1121); details: higher = more signal;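 also: score merges feature fluorescence read at 667 nm with its signal to noise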
[5] = target: Carbonic anhydrase 2 (Homo sapiens) (UniProt P00918); assay: compounds binding carbonic anhydrase 2 – biochemical, small-molecule microarray, Alexa647-labelled CAII, profiling panel (AID 1122); details: CAII-A647 binding fluorescence, higher = more signal
[6] = COS7 lysate on small-molecule microarray, probe aHis, 635 nm (AID 1123); details: COS7 cell lysate, fluorescence, higher = more signal;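 also: z-score combines 667nm fluorescence intensity with signal-to-noise per printed compound spot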
[7] = probe aLAP1 signal on lysate-treated microarray – cell lysate, small-molecule microarray, COS7 lysate, primary screen (AID 1124); details: probe aLAP1, fluorescence, higher = more signal;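 also: lysate comes from COS7 cells expressing LAP1 and is applied at 0.3 µg/mL; score merges spot fluorescence near 667 nm with signal-to-noise over triplicate slides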
[8] = test system: Sam68 (KHDRBS1); assay: compounds binding KHDRBS1 protein – biochemical, small-molecule microarray, 635 nm fluorescence, primary screen (AID 1125); details: higher = more signal;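 also: score merges 667 nm channel intensity with signal to noise over triplicate slides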
[9] = test system: Chordin-like protein 2 (CHRDL2); assay: compounds binding chordin-like 2 – biochemical, small-molecule microarray, 635 nm fluorescence, primary screen (AID 1126); details: fluorescence 635 nm, higher = more signal;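 also: printed compound slides probed with Chrdl2 protein at 4 µg/mL for 1 h at 4 C; score merges 667 nm emission intensity with signal to noise over three replicate slides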
[10] = target: Concanavalin-A (Canavalia ensiformis) (UniProt P02866); assay: compounds binding concanavalin A lectin – biochemical, small-molecule microarray, Alexa647 label, 635 nm, artefact control for SMM control protein annotation, primary screen (AID 1127); details: ConA-A647 binding fluorescence, higher = more signal;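 also: z combines 667 nm emission intensity with signal-to-noise across three replicate slides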
Concanavalin-A (Canavalia ensiformis), sequence (P02866 whole entry, looked up): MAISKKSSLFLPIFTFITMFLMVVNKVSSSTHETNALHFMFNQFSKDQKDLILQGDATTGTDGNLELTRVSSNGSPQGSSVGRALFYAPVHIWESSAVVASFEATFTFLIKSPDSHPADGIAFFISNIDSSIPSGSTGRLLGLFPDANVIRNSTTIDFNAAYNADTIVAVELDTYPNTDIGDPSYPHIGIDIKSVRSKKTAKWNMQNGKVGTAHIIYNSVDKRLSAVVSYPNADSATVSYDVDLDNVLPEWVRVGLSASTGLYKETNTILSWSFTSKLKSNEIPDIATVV

Compound | composite z-score [1] | composite Z-score [2] | composite z-score [3] | composite z-score [4] | composite z-score [5] | composite z-score [6] | composite z-score [7] | composite z-score [8] | composite z-score [9] | composite z-score [10]
C/C=C/[C@@H](CCn1cc([C@H](O)c2ccccc2)nn1)[Si](C)(C)c1ccc(OC)cc1 | -0.91 | 2.17 (inactive) | -0.367 | -0.195 | -0.105 | 1.15 | 0.614 | -0.123 | 0.0697 | -0.333
COCCOC(=O)N1C(=O)[C@@]2(c3cc(C#CCC(C(=O)OC)C(=O)OC)ccc31)[C@H](C(=O)N1CCCCCCC1)[C@H]1C(=O)O[C@H](c3ccccc3)[C@H](c3ccccc3)N1[C@@H]2c1ccc(O)cc1 | -0.0345 | 0.604 (inactive) | 0.996 | 0.222 | 0.387 | 2.34 | 2.4 | 1.31 | 1.29 | 0.783
COc1ccc(C#Cc2ccc3c(c2)[C@]2(C(=O)N3)[C@H](C(N)=O)[C@H]3C(=O)O[C@H](c4ccccc4)[C@H](c4ccccc4)N3[C@@H]2c2ccc(O)cc2)cc1 | 0.49 | 0.312 (inactive) | -0.0947 | -0.148 | 0.414 | 2.27 | 0.211 | 0.902 | -0.0806 | 0.985
O=C(O)[C@@]1(Cc2ccccc2)COC(c2ccc(OCCCO)cc2)=N1 | -0.584 | 0.133 (inactive) | -0.197 | -0.135 | 0.844 | 0.502 | -0.131 | -0.21 | -0.675 | -0.115
COC(=O)[C@@]1(Cc2ccc(F)cc2)[C@H]2c3cc(C(=O)N4CCCC4)n(Cc4ccccc4)c3C[C@H]2CN1C(=O)c1ccccc1 | 0.946 | 1.06 (inactive) | 0.23 | 0.0291 | 0.793 | 2.25 | 0.65 | 0.253 | -1.32 | 0.428
CCCCC(=C=CC[C@H](O)c1ccccc1OCCO)C[C@H](O)c1ccccn1 | 0.0165 | -0.452 (inactive) | 0.0311 | -0.164 | 0.557 | -0.137 | 0.271 | -0.0949 | 0.547 | 0.319
C[C@]12C(=O)N(CCCCCO)[C@@H]3C(=O)N(c4ccc(Cl)cc4)CC=CC31O[C@@H]1/C=C\CCCOC(=O)C12 (stereo not given in full) | 0.153 | 0.312 (inactive) | -0.376 | -0.14 | -0.247 | -0.947 | -0.615 | -0.698 | -1.12 | -1.02
C=CCNC(=O)[C@H]1[C@@H]2C(=O)O[C@@H](c3ccccc3)[C@@H](c3ccccc3)N2[C@@H](c2ccc(O)cc2)[C@]12C(=O)N(C(=O)OCCOC)c1ccc(C#CC3(O)CCCCCC3)cc12 | 0.624 | 0.282 (inactive) | 0.207 | -0.0519 | 0.39 | 1.08 | -0.0714 | 1.23 | -0.233 | 0.915
C[C@H]1NC(=O)C([C@@H](C)OCc2ccccc2)NC(=O)[C@@]23C(=O)N[C@@H](Cc4ccccc4)C2[C@H](C)[C@@]2(C)O[C@H]2C3/C=C/CC/C=C/CNC1=O (stereo not given in full) | 0.506 | -0.169 (inactive) | -0.0647 | -0.0131 | 0.665 | -0.308 | 0.03 | -0.389 | 0.634 | -1.38
C=C(COC)/C(=C/C[C@@H](OC(=O)c1ccncc1)c1cccc(OCCO)c1)c1cc(C(=O)OC)ccc1OC | -0.431 | 0.135 (inactive) | 0.0297 | -0.147 | 0.646 | -0.0596 | 0.996 | 1.24 | 0.699 | 0.206
C=CCC(OC(C)=O)[C@@H]1[C@@H](N(Cc2cccc3ccccc23)C(=O)Cc2ccc(F)cc2)c2cc(OCCCO)ccc2N1C(=O)Cc1ccc(OC)cc1 (stereo not given in full) | 0.006 | -0.328 (inactive) | -0.0454 | -0.119 | 0.191 | -0.0343 | -0.238 | 0.191 | 0.0157 | 1.03
O=C(C=C(CC(O)c1cccc(Cl)c1)OCCF)OCCF (stereo not given) | 0.912 | -0.361 (inactive) | -0.0903 | -0.0746 | 0.0119 | 0.143 | 0.624 | -2.33 | -0.594 | -0.444
O=C1N(CCS(=O)(=O)c2ccccc2)Cc2ccccc2C[C@@]12COC(c1ccc(OCCCO)cc1)=N2 | -0.0401 | 0.319 (inactive) | 0.384 | -0.0651 | 0.585 | 2.55 | 0.203 | 1.32 | 0.825 | 1.17
CN(C)CCCCNC(=O)[C@H]1C[C@H]2C(=O)N[C@@H](CCCC[N+](C)(C)C)C(=O)N2[C@H]1c1cccc(OCCO)c1 | -0.355 | 2.15 (inactive) | -0.0774 | -0.112 | 0.798 | 0.726 | 0.448 | 1.15 | 1.23 | 1
COCCCNC(=O)[C@@]1(Cc2ccccc2CN=[N+]=[N-])N=C(c2ccc(OCCCO)cc2)O[C@H]1c1ccccc1N=[N+]=[N-] | 0.778 | 0.397 (inactive) | 0.303 | 0.168 | 0.421 | 2.43 | 0.656 | 1.02 | -0.379 | 1.04
O=C1NC(=O)C2C1C=CC(C(O)CCc1ccccc1)N2Nc1ccccn1 (stereo not given) | 0.558 | 1.62 (inactive) | -0.145 | -0.0116 | 0.894 | 1.02 | 1.59 | 0.438 | 0.0374 | 0.891

Compound | composite z-score [1] | composite Z-score [2] | composite z-score [3] | composite z-score [4] | composite z-score [5] | composite z-score [6] | composite z-score [7] | composite z-score [8] | composite z-score [9] | composite z-score [10]
O=C1c2ccccc2[C@](Cc2ccccc2I)(C(=O)NCC(F)(F)F)[C@H](c2ccc(CO)cc2)N1Cc1ccccc1 | 0.684 | 0.341 (inactive) | -0.0183 | -0.112 | 0.593 | 2.19 | 0.321 | 1.18 | -0.213 | 1.11
CCOC(=O)C[C@H]1[C@H](OC(=O)Cc2ccc3c(c2)OCO3)[C@@H](NC(=O)c2ccccc2)c2cc(OCCCO)ccc2N1C(=O)c1ccccc1 | -0.359 | 0.713 (inactive) | -0.0573 | -0.121 | 0.0488 | 0.525 | 0.379 | 0.425 | 0.434 | 0.374
COC(=O)[C@@]1(Cc2ccc(OC)cc2)[C@H]2c3cc(C(=O)N(C)C)n(CCF)c3C[C@H]2CN1C(=O)c1ccccc1 | 1.01 | 1.22 (inactive) | 0.292 | -0.0015 | 0.793 | 2.96 | 0.721 | 1.32 | -0.499 | 1.21
CCCCC(CC)C(O)C1C=CC2C(=O)NC(=O)C2N1Nc1ccccn1 (stereo not given) | 0.806 | 0.975 (inactive) | 0.0866 | -0.0071 | 0.677 | 2.53 | 0.321 | 1.27 | -0.105 | 0.86
O=C1OCC=C[C@H]2OC34C=CCN(CCN5CCOCC5)C(=O)[C@H]3N(CCCCCO)C(=O)[C@@H]4[C@@H]12 (stereo not given in full) | 0.485 | -0.232 (inactive) | 0.0694 | -0.117 | 0.829 | 2.03 | -0.723 | -0.229 | 0.129 | 0.476
CCOC(=O)C1=CCC(c2cccc(Cl)c2)O1 (stereo not given) | 0.581 | -0.214 (inactive) | 0.0357 | -0.0651 | 0.181 | 0.389 | -0.064 | 0.609 | -0.384 | 0.16
COCCOC(=O)N1C(=O)[C@@]2(c3cc(C#CCNC(N)=O)ccc31)[C@H](c1ccc(OCCO)cc1)N1[C@H](c3ccccc3)[C@H](c3ccccc3)OC(=O)[C@H]1[C@@H]2C(=O)N1CCN(c2ncccn2)CC1 | 0.358 | 0.764 (inactive) | 0.31 | 0.09 | 0.2 | 0.887 | 0.558 | 1.29 | 0.908 | 1.11
NCCCCCCNC(=O)[C@H]1C[C@H]2C(=O)N3CCC[C@H]3C(=O)N2[C@H]1c1ccc(O)cc1 | 0.425 | 2.61 (inactive) | -0.0362 | -0.201 | 0.722 | 0.307 | 0.597 | 0.644 | 0.777 | 0.998
COc1ccc(C(=O)Nc2ccc(CN3C(=O)[C@]4(O[C@H](CCn5cc([C@H](O)c6ccccc6)nn5)[C@@H]([Si](C)(C)c5ccc(OC)cc5)[C@@H]4C)c4ccccc43)cc2)cc1 | 0.109 | 0.0958 (inactive) | 0.0026 | -0.132 | 0.52 | 0.891 | -0.127 | 0.619 | -0.313 | -0.0974
CC(C)c1ccc(NN2C(C(O)c3cccs3)C=CC3C(=O)N(c4ccccc4)C(=O)C32)cc1 (stereo not given) | 0.772 | 0.302 (inactive) | 0.319 | -0.136 | 0.76 | 2.06 | 0.665 | 1.31 | -0.127 | 1.13
C[C@]12C(=O)N(CCCO)[C@@H]3C(=O)N(c4ccc(Cl)cc4)CC=CC31O[C@@H]1/C=C\CCCOC(=O)C12 (stereo not given in full) | 0.309 | 0.264 (inactive) | -0.305 | -0.118 | 0.883 | 1.46 | 0.492 | 0.518 | -1.38 | -0.743
CC(C)C[C@@H]1NC(=O)[C@@]23C(=O)N[C@@H](Cc4ccccc4)C2[C@H](C)[C@@]2(C)O[C@H]2C3/C=C/C/C=C\CNC(=O)[C@@H]2CCCN2C1=O (stereo not given in full) | 0.777 | 0.572 (inactive) | -0.0026 | -0.129 | 0.391 | -0.351 | 0.339 | -0.747 | 0.698 | -0.838
COCCOC(=O)N1C(=O)[C@@]2(c3cc(C#Cc4ccc(OC)cc4)ccc31)[C@H](C(=O)N1CCc3cc(OC)c(OC)cc3C1)[C@H]1C(=O)O[C@H](c3ccccc3)[C@H](c3ccccc3)N1[C@@H]2c1ccc(O)cc1 | -0.237 | -0.0164 (inactive) | 0.436 | 0.357 | 0.282 | 0.853 | 0.844 | 1.28 | 0.805 | 1.16
Cc1ccc(S[C@]2(C(=O)NCC(C)C)CC(=O)N(C3CCCCC3)[C@@H]2c2ccc(CO)cc2I)cc1 | 0.812 | 0.209 (inactive) | -0.246 | -0.0862 | 0.637 | 1.51 | 0.738 | 1.28 | -0.0402 | 0.88
COC(=O)[C@@]1(Cc2ccc(F)cc2)[C@H]2c3cc(C(=O)N(C)C)n(Cc4ccc(C)c(F)c4F)c3C[C@H]2CN1C(=O)c1ccccc1 | 0.751 | 0.818 (inactive) | 0.243 | 0.0742 | 0.713 | 3.15 | -0.0137 | 1.07 | -0.991 | 0.879
COCCOC(=O)N1C(=O)[C@@]2(c3cc(C#CC4(O)CCCCCC4)ccc31)[C@H](C(=O)NC[C@H](O)c1ccccc1)[C@H]1C(=O)O[C@H](c3ccccc3)[C@H](c3ccccc3)N1[C@@H]2c1ccc(OCCO)cc1 | 0.067 | 0.244 (inactive) | -0.0328 | -0.0995 | 0.495 | 1.23 | 0.217 | 1.3 | 0.223 | 1.13
